Assay results as given in PubChem BioAssay AID1159580 (chemical genetic matrix, 2015).
Screen size: about 5,500 compounds; about 2,000 (36%) were called active. About 18% were inconclusive and are not listed. No stated cut-off is given here; in the data, active means normalized growth mostly below about 0.91 (no sharp cut-off); inconclusive means no clear call, values can overlap the other calls; inactive means mostly above about 0.92. Some of the results follow.

Experiment: chemical genetic growth profiling, strain panel (AID 1159580);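 further: tested at 20 µM; growth read once vehicle control cultures reached saturation at 30 °C; 1 = growth at the plate median or of vehicle wells; lower values mean less growth of the strain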
Conditions: growth OD

Measured: normalized growth

O=C(/C=C/c1ccccc1)c1c(O)cc(O)cc1O
inactive: S. cerevisiae deletion strains, locus YAL013W, strain DEP1, hits give low values 1.01 | S. cerevisiae deletion strains, locus YBR021W, strain FUR4, hits give low values 0.995 | S. cerevisiae deletion strains, locus YBR229C, strain ROT2, hits give low values 1.01 | S. cerevisiae deletion strains, locus YCL029C, strain bik1, hits give low values 1 | S. cerevisiae deletion strains, locus YDL035C, strain GPR1, hits give low values 1.02 | S. cerevisiae deletion strains, locus YDL074C, strain BRE1, hits give low values 1.02 | S. cerevisiae deletion strains, locus YDL101C, strain DUN1, hits give low values 1.01 | S. cerevisiae deletion strains, locus YDL134C, strain PPH21, hits give low values 1.02 | S. cerevisiae deletion strains, locus YDL185W, strain tfp1, hits give low values 1.01 | S. cerevisiae deletion strains, locus YDL192W, strain arf1, hits give low values 1 | S. cerevisiae deletion strains, locus YDR101C, strain arx1, hits give low values 0.999 | S. cerevisiae deletion strains, locus YDR150W, strain NUM1, hits give low values 1.02 | S. cerevisiae deletion strains, locus YDR162C, strain NBP2, hits give low values 1.04 | S. cerevisiae deletion strains, locus YDR318W, strain mcm21, hits give low values 0.995 | S. cerevisiae deletion strains, locus YDR388W, hits give low values 0.997 | S. cerevisiae deletion strains, locus YDR502C, strain sam2, hits give low values 1 | S. cerevisiae deletion strains, locus YEL061C, strain CIN8, hits give low values 1.01 | S. cerevisiae deletion strains, locus YER110C, hits give low values 1.01 | S. cerevisiae deletion strains, locus YER155C, strain BEM2, hits give low values 1.01 | S. cerevisiae deletion strains, locus YER167W, strain BCK2, hits give low values 1.01 | S. cerevisiae deletion strains, locus YGL078C, strain dbp3, hits give low values 1 | S. cerevisiae deletion strains, locus YGL086W, strain mad1, hits give low values 1 | S. cerevisiae deletion strains, locus YGL248W, strain PDE1, hits give low values 1.01 | S. cerevisiae deletion strains, locus YGR078C, strain PAC10, hits give low values 1.03 | S. cerevisiae deletion strains, locus YGR135W, strain pre9, hits give low values 1 | S. cerevisiae deletion strains, locus YGR229C, strain SMI1, hits give low values 1.02 | S. cerevisiae deletion strains, locus YGR252W, strain gcn5, hits give low values 0.972 | S. cerevisiae deletion strains, locus YHR030C, strain SLT2, hits give low values 1.01 | S. cerevisiae deletion strains, locus YHR079C, strain IRE1 (second series), hits give low values 0.994 | S. cerevisiae deletion strains, locus YHR094C, strain hxt1, hits give low values 1 | S. cerevisiae deletion strains, locus YHR129C, strain ARP1, hits give low values 1.01 | S. cerevisiae deletion strains, locus YHR200W, strain rpn10, hits give low values 1 | S. cerevisiae deletion strains, locus YIL066C, strain RNR3, hits give low values 1.02 | S. cerevisiae deletion strains, locus YIL073C, strain SPO22, hits give low values 1.04 | S. cerevisiae deletion strains, locus YIL125W, strain kgd1, hits give low values 1 | S. cerevisiae deletion strains, locus YIR030C, strain dcg1, hits give low values 0.999 | S. cerevisiae deletion strains, locus YJL095W, strain BCK1, hits give low values 1.01 | S. cerevisiae deletion strains, locus YJL134W, strain LCB3, hits give low values 1.01 | S. cerevisiae deletion strains, locus YJL168C, strain set2, hits give low values 0.993 | S. cerevisiae deletion strains, locus YJL187C, strain SWE1 (second series), hits give low values 1.01 | S. cerevisiae deletion strains, locus YJR043C, strain POL32, hits give low values 0.998 | S. cerevisiae deletion strains, locus YJR075W, strain HOC1, hits give low values 1.01 | S. cerevisiae deletion strains, locus YKL009W, strain mrt4, hits give low values 1.01 | S. cerevisiae deletion strains, locus YKL068W, hits give low values 1 | S. cerevisiae deletion strains, locus YKL085W, strain MDH1 (second series), hits give low values 1 | S. cerevisiae deletion strains, locus YKL085W, strain MDH1, hits give low values 1 | S. cerevisiae deletion strains, locus YKL190W, strain CNB1, hits give low values 1.01 | S. cerevisiae deletion strains, locus YKR001C, strain vps1, hits give low values 1.01 | S. cerevisiae deletion strains, locus YLR039C, strain RIC1, hits give low values 1.04 | S. cerevisiae deletion strains, locus YLR058C, strain SHM2, hits give low values 1.01 | S. cerevisiae deletion strains, locus YLR102C, strain apc9, hits give low values 0.998 | S. cerevisiae deletion strains, locus YLR262C, strain YPT6, hits give low values 1.06 | S. cerevisiae deletion strains, locus YLR268W, strain sec22, hits give low values 0.989 | S. cerevisiae deletion strains, locus YLR330W, strain CHS5, hits give low values 1.01 | S. cerevisiae deletion strains, locus YLR342W, strain FKS1 (second series), hits give low values 1 | S. cerevisiae deletion strains, locus YLR371W, strain rom2, hits give low values 0.997 | S. cerevisiae deletion strains, locus YLR418C, strain cdc73, hits give low values 0.992 | S. cerevisiae deletion strains, locus YML016C, strain PPZ1, hits give low values 1.01 | S. cerevisiae deletion strains, locus YML032C, strain rad52, hits give low values 1 | S. cerevisiae deletion strains, locus YML124C, strain tub3, hits give low values 1.01 | S. cerevisiae deletion strains, locus YMR078C, strain ctf18, hits give low values 1 | S. cerevisiae deletion strains, locus YMR223W, strain ubp8, hits give low values 0.995 | S. cerevisiae deletion strains, locus YMR263W, strain SAP30, hits give low values 1.02 | S. cerevisiae deletion strains, locus YMR307W, strain GAS1, hits give low values 0.915 | S. cerevisiae deletion strains, locus YNL067W, strain RPL9B, hits give low values 1.01 | S. cerevisiae deletion strains, locus YNL128W, strain TEP1, hits give low values 1.02 | S. cerevisiae deletion strains, locus YNL153C, strain GIM3, hits give low values 1.03 | S. cerevisiae deletion strains, locus YNL233W, strain BNI4, hits give low values 1.02 | S. cerevisiae deletion strains, locus YNL250W, strain rad50, hits give low values 1.01 | S. cerevisiae deletion strains, locus YNL271C, strain bni1, hits give low values 1 | S. cerevisiae deletion strains, locus YNL298W, strain CLA4, hits give low values 1.01 | S. cerevisiae deletion strains, locus YNL307C, strain MCK1, hits give low values 1.01 | S. cerevisiae deletion strains, locus YNL322C, strain KRE1, hits give low values 1.01 | S. cerevisiae deletion strains, locus YNR052C, strain pop2, hits give low values 0.998 | S. cerevisiae deletion strains, locus YOL006C, strain TOP1, hits give low values 1.05 | S. cerevisiae deletion strains, locus YOL012C, strain htz1 0.787 | S. cerevisiae deletion strains, locus YOL147C, strain pex11, hits give low values 1.01 | S. cerevisiae deletion strains, locus YOR061W, strain CKA2, hits give low values 1.01 | S. cerevisiae deletion strains, locus YOR069W, strain VPS5, hits give low values 1.01 | S. cerevisiae deletion strains, locus YOR136W, strain idh2, hits give low values 0.995 | S. cerevisiae deletion strains, locus YOR144C, strain elg1, hits give low values 1 | S. cerevisiae deletion strains, locus YOR184W, strain ser1, hits give low values 1.01 | S. cerevisiae deletion strains, locus YOR316C, strain cot1, hits give low values 0.996 | S. cerevisiae deletion strains, locus YPL055C, strain LGE1, hits give low values 1.05 | S. cerevisiae deletion strains, locus YPL241C, strain CIN2, hits give low values 1.01 | S. cerevisiae deletion strains, locus YPR119W, strain clb2, hits give low values 0.997 | S. cerevisiae deletion strains, locus YPR141C, strain kar3, hits give low values 1.01 | S. cerevisiae deletion strains, locus YPR163C, strain tif3, hits give low values 1 | S. cerevisiae deletion strains, locus YPR167C, strain met16, hits give low values 0.998 | S. cerevisiae deletion strains, strain wtn01, hits give low values 1.01 | S. cerevisiae strains, strain wild type, hits give low values 1.01
